The whole screen tested about 52,000 compounds, of which about 4,300 (8.3%) were called active. The entries come from a sample that favours actives as a whole. Unmarked numbers belong to inactive results. No stated cut-off is given here; in the data, active means survival mostly below about 52% (no sharp cut-off); inactive means mostly above about 56%.
Tested on: DeltatarO mutant
Assay: growth inhibition of S. aureus wild type versus tarO mutant, primary screen, teichoic acid synthesis inhibitors, RN4220, OD600 (AID 463173)
Settings: OD600, 18 h, hits give low values, screened at 18.75 µg/mL (by protocol)

Row | Structure (SMILES) | survival
1 | COc1ccc(C(=O)Nc2ccc(-c3nnc4n3CCCCC4)cc2)cc1OC | 57%
2 | CCC(=O)Nc1ccccc1-c1nc2ccccc2n(Cc2cccc(Br)c2)c1=O | 49%
3 | Fc1ccc(Nc2ncnc3c2nc2n3CCCCC2)c(F)c1 | 55%
4 | Cc1ccc(Nc2c(-c3cc(Br)ccc3F)nc3cc(C)ccn23)cc1 | 32% (active)
5 | CCN1CCN(C(c2ccccc2Cl)c2sc3nc(-c4ccco4)nn3c2O)CC1 (stereo not given) | 92%
6 | Cn1c(=O)c2c(-c3ccccc3Cl)n(Cc3ccc(Cl)cc3)cc2n(C)c1=O | 60%
7 | COc1nnc(-c2ccc(N3CCCCC3)c(NC(=O)c3ccccc3)c2)c2ccccc12 | 0% (active)
8 | CC(C)NC(=O)Nc1ccc2c(c1)N(C)C(=O)c1ccccc1S2 | 117%
9 | Cc1cc(C)c2c(CC(=O)N(Cc3ccc(N(C)C)cc3)Cc3ccco3)coc2c1 | 42% (active)
10 | O=C(c1ccc(Cl)cc1)N(Cc1ccco1)Cc1ccco1 | 97%
11 | O=C(c1ccc(CS(=O)c2ccccc2Cl)o1)N1CCN(c2cccc(Cl)c2)CC1 (stereo not given) | 51% (active)
12 | O=C(NCc1ccccc1)c1cccn1-c1nnc(N2CCCC2)s1 | 55%
13 | O=c1cc2nc(-c3ccccc3F)nc(SCc3ccc(Br)cc3)n2[nH]1 | 0% (active)
14 | COc1cccc(C(=O)NC(c2ccc(Cl)cc2)c2cc(Cl)c3cccnc3c2O)c1 (stereo not given) | 89%
15 | O=C(NC1CCCC1)c1c[nH]c2ccc(S(=O)(=O)Nc3cccc(C(F)(F)F)c3)cc2c1=O | 16% (active)
16 | CCOC(=O)C1CCN(C(c2ccc(C)cc2)c2c(O)cc(C)n(CCOC)c2=O)CC1 (stereo not given) | 76%
17 | Cc1c(/C=C(\C#N)C(=O)Nc2cccc(Cl)c2)c2ccccc2n1Cc1ccccc1Cl | 123%
18 | CCOC(=O)c1c(C)c(-c2ccccc2)n(CC(=O)Nc2cc(C)cc(C)c2)c1C | 80%
19 | CC(=O)c1cccc(-n2c(=O)c3c4c(sc3n(CC(=O)Nc3ccccc3F)c2=O)CN(C(C)=O)CC4)c1 | 123%
20 | CC(C)OCCCNC(=O)c1ccc(-n2c(-c3ccccc3)cc3c2CCCC3)cc1 | 75%
21 | O=C(NCc1cccc(F)c1)C1CCN(c2nn3cc(-c4ccc(F)cc4)nc3s2)CC1 | 87%
22 | COc1cccc(Nc2ccc3cc(S(=O)(=O)N4CCC(C)CC4)ccc3n2)c1 | 88%
23 | COc1cc(NC(=O)N2CCC3(CC2)Nc2ccccc2-n2cccc23)cc(OC)c1OC | 101%

Row | Structure (SMILES) | survival
24 | CCN(C(=O)Cn1nnc2sc(-c3ccccc3)cc2c1=O)c1cccc(C)c1 | 50% (active)
25 | CC(=O)c1ccc(NS(=O)(=O)c2ccc3[nH]c4c(c3c2)CCCC4)cc1 | 83%
26 | Cc1cccn2c(=O)cc(COc3ccc(NC(=O)COc4ccc(F)cc4)cc3)nc12 | 89%
27 | COc1ccc(OC)c(CCNC(=O)c2ccc3[nH]c(C)c(C)c3c2)c1 | 107%
28 | CCOc1ccc(NC(=O)c2oc3ccccc3c2NC(=O)Cc2cccs2)cc1 | 82%
29 | COc1ccc(CNC(=O)C(C)Sc2nc(-c3ccccc3)cc(C(F)(F)F)n2)cc1 (stereo not given) | 165%
30 | CCOC(=O)c1c(NC(=O)c2ccc(S(=O)(=O)N(CC)CC)cc2)sc2c1CCCCC2 | 72%
31 | COc1ccc(-c2cc(C(F)(F)F)nc(SCC(=O)NCc3ccc(OC)c(OC)c3)n2)cc1 | 60%
32 | CCc1ccc2ncc3c(-c4ccc(C)cc4)nn(CC(=O)NCc4ccccc4)c3c2c1 | 57%
33 | CCOC(=O)c1cc(NC(=O)c2ccc(OC)cc2)c(=O)n2c1oc1ccc(Cl)cc12 | 46% (active)
34 | CCN(c1cc(C)cc(C)c1)S(=O)(=O)c1nnc(NC(=O)C2CCCCC2)s1 | 105%
35 | COCCNC(=O)c1sc2ncccc2c1-n1c(C)ccc1C | 98%
36 | CCOC(=O)c1c(-c2ccccc2)oc2ccc(N(C(C)=O)S(=O)(=O)c3ccccc3)cc12 | 60%
37 | COc1cc(-c2nc(SCC(=O)Nc3ccc(C)cc3)c(-c3ccc(F)cc3)[nH]2)cc(OC)c1OC | 91%
38 | CCN(CC)S(=O)(=O)c1ccc2c(c1)c(=O)c(C(=O)NCCc1ccccc1)cn2C | 85%
39 | COc1ccc(-c2noc(-c3ccc(N4CCCCC4)c([N+](=O)[O-])c3)n2)cc1 | 37% (active)
40 | Cc1ccc(CCNC(=O)C2CC(=O)N(CCc3ccc(C)cc3)C2)cc1 (stereo not given) | 101%
41 | CC(=O)c1c(C)n(-c2ccc(Cl)cc2)c2ccc(OC(=O)COc3ccccc3)cc12 | 63%
42 | CCOC(=O)c1ccccc1NC(=O)CSc1ncc(CO)n1Cc1ccc(C)cc1 | 77%
43 | Cc1ccc(NC(=O)CCn2c(=O)c3cccn3c3ccccc32)c(Cl)c1 | 57%
44 | CCNC(=O)CC1C(=O)N(c2cccc(OC)c2)C(=O)N1Cc1ccc(OC)c(OC)c1 (stereo not given) | 80%
45 | CCCCN(CC)C(=O)c1nn(-c2ccc(OC)cc2)c(=O)c2c1c1ccccc1n2C | 82%

From PubChem BioAssay AID463173 (ICCB-Longwood Screening Facility, Harvard Medical School, 2010)
